Results published in the supplement of paper PMC12067093, “Discovery and optimisation of a covalent ligand for TRIM25 and its application to targeted protein ubiquitination” (Chemical Science, 2025).
Of roughly 21,000 targets only a part is listed; those with the largest changes were picked by preference.

Compound: Cc1cc(ccc1-c1ccccc1)C(=O)N1CCCN(CC1)C(=O)CCl [compound 10]
Assay: probe-labelled cysteine peptide fold change vs DMSO (competition) (log2 fold change); higher = less target engagement (more negative = stronger competition)
Settings: THP-1, incubation time: 4 h
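Also: competitive profiling in live THP-1 cells: cysteine peptides tagged with an iodoacetamide desthiobiotin (IA-DTB) probe, intensity after compound treatment relative to DMSO-treated cells.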

Target: SRPRB_Q9Y5M8_246_EFEFSQLPLKVEFLECSAK (UniProt Q9Y5M8)
- probe-labelled cysteine peptide fold change (10 µM): -0.354
- probe-labelled cysteine peptide fold change (50 µM): -1.1

Target: SOS1_Q07889_838_CIVETENLEER (UniProt Q07889)
- probe-labelled cysteine peptide fold change (10 µM): 0.113
- probe-labelled cysteine peptide fold change (50 µM): 0.392

Target: SUN2_Q9UH99_601_VILQPDVHPGNCWAFQGPQGFAVVR (UniProt Q9UH99)
- probe-labelled cysteine peptide fold change (10 µM): 0.0264
- probe-labelled cysteine peptide fold change (50 µM): 0.295

Target: ST14_Q9Y5Y6_268_SFDLASCDER (UniProt Q9Y5Y6)
- probe-labelled cysteine peptide fold change (10 µM): -0.0626
- probe-labelled cysteine peptide fold change (50 µM): -1.09

Target: SORD_Q00796_179_VLVCGAGPIGMVTLLVAK (UniProt Q00796)
- probe-labelled cysteine peptide fold change (10 µM): -0.0988
- probe-labelled cysteine peptide fold change (50 µM): -1.77

Target: STK11_Q15831_210_ISDLGVAEALHPFAADDTCR (UniProt Q15831)
- probe-labelled cysteine peptide fold change (10 µM): -0.252
- probe-labelled cysteine peptide fold change (50 µM): -0.136

Target: TBCB_Q99426_51_LELLVGSPASCMELELYGVDDK (UniProt Q99426)
Sequence of UniProt Q99426 (Q99426 whole entry, looked up): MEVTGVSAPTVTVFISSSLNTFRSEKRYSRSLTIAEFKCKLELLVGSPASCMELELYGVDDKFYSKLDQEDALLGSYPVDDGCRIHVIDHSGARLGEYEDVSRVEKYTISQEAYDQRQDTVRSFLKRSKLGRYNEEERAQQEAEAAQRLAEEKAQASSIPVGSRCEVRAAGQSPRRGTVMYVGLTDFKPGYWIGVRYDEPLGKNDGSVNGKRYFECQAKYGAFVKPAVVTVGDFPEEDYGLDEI
- probe-labelled cysteine peptide fold change (10 µM): 0.0991
- probe-labelled cysteine peptide fold change (50 µM): 0.421

Target: THOC2_Q8NI27_436_DVFNMFCYLGPHLSHDPILFAK (UniProt Q8NI27)
- probe-labelled cysteine peptide fold change (10 µM): 0.0617
- probe-labelled cysteine peptide fold change (50 µM): 0.215

Target: THG1L_Q9NWX6_47_DFEADDTCLAHCWVVVR (UniProt Q9NWX6)
- probe-labelled cysteine peptide fold change (10 µM): -0.0809
- probe-labelled cysteine peptide fold change (50 µM): 0.0136

Target: SNX1_Q13596_318_LQEVECEEQR (UniProt Q13596)
- probe-labelled cysteine peptide fold change (10 µM): -0.177
- probe-labelled cysteine peptide fold change (50 µM): -0.146

Target: TBC1D13_Q9NVG8_145_ATDYPCLLILDPQNEFETLR (UniProt Q9NVG8)
- probe-labelled cysteine peptide fold change (10 µM): -0.0238
- probe-labelled cysteine peptide fold change (50 µM): 0.373

Target: STAT6_P42226_228_CESLVDIYSQLQQEVGAAGGELEPK (UniProt P42226)
- probe-labelled cysteine peptide fold change (10 µM): 0.0404
- probe-labelled cysteine peptide fold change (50 µM): -0.0978

Target: TMEM120A_Q9BXJ8_47_LQNNCTSSITR (UniProt Q9BXJ8)
- probe-labelled cysteine peptide fold change (10 µM): -0.176
- probe-labelled cysteine peptide fold change (50 µM): -0.0504

Target: TET3_O43151_1381_GKPWSPCK (UniProt O43151)
- probe-labelled cysteine peptide fold change (10 µM): -0.379
- probe-labelled cysteine peptide fold change (50 µM): -1.3

Target: STK11_Q15831_418_ACSASSK (UniProt Q15831)
- probe-labelled cysteine peptide fold change (10 µM): -0.73
- probe-labelled cysteine peptide fold change (50 µM): -1.42

Target: TONSL_Q96HA7_231_ECAHTMR (UniProt Q96HA7)
- probe-labelled cysteine peptide fold change (10 µM): -0.316
- probe-labelled cysteine peptide fold change (50 µM): -1.42

Target: STIP1_P31948_471_CMMAQYNR (UniProt P31948)
- probe-labelled cysteine peptide fold change (10 µM): 0.271
- probe-labelled cysteine peptide fold change (50 µM): -0.0499

Target: ST13_P50502_209_LLGHWEEAAHDLALACKLDYDEDASAMLK (UniProt P50502)
- probe-labelled cysteine peptide fold change (10 µM): -0.319
- probe-labelled cysteine peptide fold change (50 µM): -1.1

Target: STX12_Q86Y82_29_DFSSIIQTCSGNIQR (UniProt Q86Y82)
- probe-labelled cysteine peptide fold change (10 µM): 0.143
- probe-labelled cysteine peptide fold change (50 µM): 0.0626

Target: SQOR_Q9Y6N5_201_CAGAPQK (UniProt Q9Y6N5)
- probe-labelled cysteine peptide fold change (10 µM): -0.191
- probe-labelled cysteine peptide fold change (50 µM): -0.122

Target: TAF6_P49848_235_EITEACVGSCEAK (UniProt P49848)
Sequence of UniProt P49848 (P49848 whole entry, looked up): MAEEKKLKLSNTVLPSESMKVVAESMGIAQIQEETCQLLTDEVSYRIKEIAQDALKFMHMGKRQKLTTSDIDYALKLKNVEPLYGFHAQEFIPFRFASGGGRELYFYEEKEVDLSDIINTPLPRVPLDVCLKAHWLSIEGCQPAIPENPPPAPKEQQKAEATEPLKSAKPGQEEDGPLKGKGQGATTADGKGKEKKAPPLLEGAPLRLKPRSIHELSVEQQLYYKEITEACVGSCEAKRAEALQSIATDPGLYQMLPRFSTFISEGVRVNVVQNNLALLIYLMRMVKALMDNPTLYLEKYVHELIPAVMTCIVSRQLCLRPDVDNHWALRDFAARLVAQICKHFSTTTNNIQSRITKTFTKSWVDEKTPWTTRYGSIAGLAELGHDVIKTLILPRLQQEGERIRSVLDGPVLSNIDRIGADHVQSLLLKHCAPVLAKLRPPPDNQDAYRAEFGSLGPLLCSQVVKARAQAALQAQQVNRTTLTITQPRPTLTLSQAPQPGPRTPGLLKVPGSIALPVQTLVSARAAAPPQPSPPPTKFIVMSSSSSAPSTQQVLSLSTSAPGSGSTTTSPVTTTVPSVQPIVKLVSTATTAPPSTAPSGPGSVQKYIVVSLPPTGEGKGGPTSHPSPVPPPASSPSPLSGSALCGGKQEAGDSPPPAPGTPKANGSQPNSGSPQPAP
- probe-labelled cysteine peptide fold change (10 µM): -0.193
- probe-labelled cysteine peptide fold change (50 µM): -1.67

Target: TNPO1_Q92973_205_SHAVACVNQFIISR (UniProt Q92973)
- probe-labelled cysteine peptide fold change (10 µM): 0.172
- probe-labelled cysteine peptide fold change (50 µM): 0.0841

Target: SORD_Q00796_165_LPDNVTFEEGALIEPLSVGIHACR (UniProt Q00796)
- probe-labelled cysteine peptide fold change (10 µM): 0.00881
- probe-labelled cysteine peptide fold change (50 µM): 0.188

Target: SON_P18583_92_CVSVQTDPTDEIPTKK (UniProt P18583)
Sequence of UniProt P18583 (P18583 whole entry, looked up): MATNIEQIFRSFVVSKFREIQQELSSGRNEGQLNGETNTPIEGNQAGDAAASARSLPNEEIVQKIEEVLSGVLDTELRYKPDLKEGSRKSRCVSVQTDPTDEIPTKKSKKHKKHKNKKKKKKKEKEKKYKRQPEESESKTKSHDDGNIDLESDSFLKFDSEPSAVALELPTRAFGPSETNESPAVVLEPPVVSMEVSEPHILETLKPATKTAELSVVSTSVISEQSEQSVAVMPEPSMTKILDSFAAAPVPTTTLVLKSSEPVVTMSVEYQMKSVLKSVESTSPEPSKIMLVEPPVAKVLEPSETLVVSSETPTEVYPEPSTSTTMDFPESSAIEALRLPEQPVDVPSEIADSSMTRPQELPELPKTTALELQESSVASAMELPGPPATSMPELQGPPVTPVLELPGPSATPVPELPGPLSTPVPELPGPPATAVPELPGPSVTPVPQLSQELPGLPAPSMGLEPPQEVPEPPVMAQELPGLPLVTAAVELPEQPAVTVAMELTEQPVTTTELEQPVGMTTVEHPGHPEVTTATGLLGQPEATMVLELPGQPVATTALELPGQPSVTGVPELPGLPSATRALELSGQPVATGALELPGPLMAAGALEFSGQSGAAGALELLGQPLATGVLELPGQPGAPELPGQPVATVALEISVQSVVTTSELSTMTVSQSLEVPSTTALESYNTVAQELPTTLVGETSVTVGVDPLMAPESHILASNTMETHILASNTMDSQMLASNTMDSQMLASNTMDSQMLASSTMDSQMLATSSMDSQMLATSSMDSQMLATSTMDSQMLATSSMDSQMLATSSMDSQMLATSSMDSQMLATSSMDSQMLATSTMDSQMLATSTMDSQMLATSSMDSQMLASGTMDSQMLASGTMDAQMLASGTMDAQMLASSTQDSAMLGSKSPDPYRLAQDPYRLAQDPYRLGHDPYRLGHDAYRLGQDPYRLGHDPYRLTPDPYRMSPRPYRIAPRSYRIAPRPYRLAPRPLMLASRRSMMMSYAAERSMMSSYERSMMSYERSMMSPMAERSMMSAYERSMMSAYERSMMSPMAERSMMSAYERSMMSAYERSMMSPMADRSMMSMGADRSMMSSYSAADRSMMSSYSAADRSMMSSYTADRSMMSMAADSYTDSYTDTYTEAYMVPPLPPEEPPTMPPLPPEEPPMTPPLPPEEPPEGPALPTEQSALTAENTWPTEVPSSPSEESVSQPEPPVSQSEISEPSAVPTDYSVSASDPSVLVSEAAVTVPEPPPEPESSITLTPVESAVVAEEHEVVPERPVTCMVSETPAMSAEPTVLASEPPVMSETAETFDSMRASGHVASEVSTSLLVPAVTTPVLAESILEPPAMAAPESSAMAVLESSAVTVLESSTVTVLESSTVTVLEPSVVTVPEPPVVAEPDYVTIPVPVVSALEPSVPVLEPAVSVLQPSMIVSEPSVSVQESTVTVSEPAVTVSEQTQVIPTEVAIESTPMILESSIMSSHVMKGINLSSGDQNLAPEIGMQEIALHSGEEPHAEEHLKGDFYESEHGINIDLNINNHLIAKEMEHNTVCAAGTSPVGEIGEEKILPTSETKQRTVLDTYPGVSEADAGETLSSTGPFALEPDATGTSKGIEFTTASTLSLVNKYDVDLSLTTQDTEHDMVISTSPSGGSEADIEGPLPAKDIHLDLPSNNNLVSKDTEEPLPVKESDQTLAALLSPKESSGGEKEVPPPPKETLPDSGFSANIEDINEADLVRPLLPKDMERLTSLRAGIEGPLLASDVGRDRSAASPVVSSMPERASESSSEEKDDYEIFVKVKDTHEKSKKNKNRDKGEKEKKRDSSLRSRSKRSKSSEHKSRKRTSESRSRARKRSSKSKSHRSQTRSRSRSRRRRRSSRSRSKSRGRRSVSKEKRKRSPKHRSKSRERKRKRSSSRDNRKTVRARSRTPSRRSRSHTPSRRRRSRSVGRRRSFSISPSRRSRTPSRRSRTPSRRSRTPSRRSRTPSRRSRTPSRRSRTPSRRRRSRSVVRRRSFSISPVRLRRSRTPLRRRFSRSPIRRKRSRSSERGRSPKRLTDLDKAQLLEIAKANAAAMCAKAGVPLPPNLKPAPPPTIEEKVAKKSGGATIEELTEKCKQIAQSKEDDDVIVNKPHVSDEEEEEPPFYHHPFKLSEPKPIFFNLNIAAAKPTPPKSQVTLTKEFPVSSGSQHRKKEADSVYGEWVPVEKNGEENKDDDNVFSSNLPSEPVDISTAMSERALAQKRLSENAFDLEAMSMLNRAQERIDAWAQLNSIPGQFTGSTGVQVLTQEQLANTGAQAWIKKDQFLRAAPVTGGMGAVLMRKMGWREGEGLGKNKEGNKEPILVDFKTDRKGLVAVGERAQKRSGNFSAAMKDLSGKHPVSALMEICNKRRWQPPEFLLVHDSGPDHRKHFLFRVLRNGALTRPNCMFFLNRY
- probe-labelled cysteine peptide fold change (10 µM): -0.351
- probe-labelled cysteine peptide fold change (50 µM): -1.24

Target: TCF20_Q9UGU0_1795_SEDCGGGPR (UniProt Q9UGU0)
- probe-labelled cysteine peptide fold change (10 µM): -0.142
- probe-labelled cysteine peptide fold change (50 µM): -0.0709

Target: THUMPD1_Q9NXG2_31_CDAGGPR (UniProt Q9NXG2)
- probe-labelled cysteine peptide fold change (10 µM): 0.347
- probe-labelled cysteine peptide fold change (50 µM): 1.08

Target: TATDN3_Q17R31_66_YNGFVLPCLGVHPVQGLPPEDQR (UniProt Q17R31)
Sequence of UniProt Q17R31 (Q17R31 whole entry, looked up): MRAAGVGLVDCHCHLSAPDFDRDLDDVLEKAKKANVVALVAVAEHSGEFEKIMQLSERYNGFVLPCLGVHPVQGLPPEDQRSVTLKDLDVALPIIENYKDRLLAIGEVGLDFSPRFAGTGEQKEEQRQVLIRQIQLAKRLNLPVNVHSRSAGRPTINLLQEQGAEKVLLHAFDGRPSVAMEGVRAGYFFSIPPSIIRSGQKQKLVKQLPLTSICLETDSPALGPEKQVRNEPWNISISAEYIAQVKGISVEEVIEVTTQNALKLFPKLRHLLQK
- probe-labelled cysteine peptide fold change (10 µM): 0.0121
- probe-labelled cysteine peptide fold change (50 µM): 1.04

Target: TNS3_Q68CZ2_88_MCTICK (UniProt Q68CZ2)
Sequence of UniProt Q68CZ2 (Q68CZ2 whole entry, looked up): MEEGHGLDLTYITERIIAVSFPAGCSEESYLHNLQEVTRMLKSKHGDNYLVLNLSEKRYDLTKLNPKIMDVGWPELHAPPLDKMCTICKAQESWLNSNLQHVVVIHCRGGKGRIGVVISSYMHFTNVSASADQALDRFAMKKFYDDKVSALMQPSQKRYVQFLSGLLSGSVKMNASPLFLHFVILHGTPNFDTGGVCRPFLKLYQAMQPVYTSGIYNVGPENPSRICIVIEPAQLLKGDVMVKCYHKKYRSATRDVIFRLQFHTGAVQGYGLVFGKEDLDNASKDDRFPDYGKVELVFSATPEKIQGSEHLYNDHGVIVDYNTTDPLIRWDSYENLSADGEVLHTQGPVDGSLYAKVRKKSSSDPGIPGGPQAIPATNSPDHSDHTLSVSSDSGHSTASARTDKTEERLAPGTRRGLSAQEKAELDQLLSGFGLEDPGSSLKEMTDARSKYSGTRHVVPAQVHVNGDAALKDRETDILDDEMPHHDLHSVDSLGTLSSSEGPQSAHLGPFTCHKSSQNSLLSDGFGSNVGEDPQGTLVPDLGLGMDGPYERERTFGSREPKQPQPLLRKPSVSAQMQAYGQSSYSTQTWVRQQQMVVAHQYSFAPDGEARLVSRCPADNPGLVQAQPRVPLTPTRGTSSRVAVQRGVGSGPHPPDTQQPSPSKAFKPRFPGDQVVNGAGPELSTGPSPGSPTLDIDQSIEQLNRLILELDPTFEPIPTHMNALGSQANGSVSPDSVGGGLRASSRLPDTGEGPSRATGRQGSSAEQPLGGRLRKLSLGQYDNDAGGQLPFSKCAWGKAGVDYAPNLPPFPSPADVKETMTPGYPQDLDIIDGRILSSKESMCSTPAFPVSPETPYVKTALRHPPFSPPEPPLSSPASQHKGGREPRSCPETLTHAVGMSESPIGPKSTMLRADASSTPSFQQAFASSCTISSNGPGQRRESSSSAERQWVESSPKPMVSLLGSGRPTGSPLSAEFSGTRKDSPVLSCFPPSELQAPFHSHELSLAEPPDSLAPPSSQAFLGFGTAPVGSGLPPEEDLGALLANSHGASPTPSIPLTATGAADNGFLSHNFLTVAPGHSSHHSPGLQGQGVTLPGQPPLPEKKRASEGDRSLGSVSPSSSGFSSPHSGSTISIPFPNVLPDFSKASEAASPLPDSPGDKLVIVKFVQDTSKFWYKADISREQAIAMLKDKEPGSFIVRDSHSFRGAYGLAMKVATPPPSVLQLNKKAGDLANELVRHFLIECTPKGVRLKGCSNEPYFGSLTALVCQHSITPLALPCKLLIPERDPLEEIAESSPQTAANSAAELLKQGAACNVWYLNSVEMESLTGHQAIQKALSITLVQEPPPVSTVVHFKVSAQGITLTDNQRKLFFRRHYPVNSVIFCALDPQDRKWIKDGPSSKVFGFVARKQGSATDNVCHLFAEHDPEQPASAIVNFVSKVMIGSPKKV
- probe-labelled cysteine peptide fold change (10 µM): -0.357
- probe-labelled cysteine peptide fold change (50 µM): -0.873

Target: TEP1_Q99973_2105_TPVLIHSFPACHR (UniProt Q99973)
- probe-labelled cysteine peptide fold change (10 µM): -0.0307
- probe-labelled cysteine peptide fold change (50 µM): -0.291

Target: SP3_Q02447_683_KFVCPECSK (UniProt Q02447)
- probe-labelled cysteine peptide fold change (10 µM): 0.188
- probe-labelled cysteine peptide fold change (50 µM): 0.33

Target: TES_Q9UGI8_164_CHELSPR (UniProt Q9UGI8)
- probe-labelled cysteine peptide fold change (10 µM): -0.162
- probe-labelled cysteine peptide fold change (50 µM): -0.0644

Target: TET2_Q6N021_784_VEECFHGENQYSK (UniProt Q6N021)
- probe-labelled cysteine peptide fold change (10 µM): -0.295
- probe-labelled cysteine peptide fold change (50 µM): -0.385

Target: TOP2A_P11388_170_LCNIFSTK (UniProt P11388)
- probe-labelled cysteine peptide fold change (10 µM): -0.173
- probe-labelled cysteine peptide fold change (50 µM): -0.0147

Target: THOC5_Q13769_282_HLPPPLYVLFVQATAYGQACDK (UniProt Q13769)
- probe-labelled cysteine peptide fold change (10 µM): 0.435
- probe-labelled cysteine peptide fold change (50 µM): 1.48

Target: TARSL2_A2RTX5_637_YHQCATIQLDFQLPIR (UniProt A2RTX5)
- probe-labelled cysteine peptide fold change (10 µM): 0.00987
- probe-labelled cysteine peptide fold change (50 µM): 0.158

Target: SNX6_Q9UNH7_347+348_DVLQAETSQQLCCQK (UniProt Q9UNH7)
- probe-labelled cysteine peptide fold change (10 µM): -0.288
- probe-labelled cysteine peptide fold change (50 µM): -0.619

Target: SPAG9_O60271_1210_VTPGTFIPYCSMAHAQLCFHGHR (UniProt O60271)
- probe-labelled cysteine peptide fold change (10 µM): 0.231
- probe-labelled cysteine peptide fold change (50 µM): 1.04

Target: TCF20_Q9UGU0_1918_YHYPCAIDADCLLHEENFSVR (UniProt Q9UGU0)
- probe-labelled cysteine peptide fold change (10 µM): 0.317
- probe-labelled cysteine peptide fold change (50 µM): 0.504
